Results taken from PubChem BioAssay.
“And” between values parts separate entries of the source, which are not always exact repeats. Equal values may be shown once. The source made the active and inactive calls. No stated cut-off is given here; in the data, active means inhibition above about 83%; inactive means the rest.

test: CRL2098 osteosarcoma cell growth inhibition, synergistic combos for chromothripsis tumors, BGB or cisplatin IC20 combos (AID 1671454); details: CRL2098 osteosarcoma cells, drug combinations, measured here: combination with cisplatin at IC20, at 0.5 µM, stronger effect = higher value;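 further: cells exposed for 96 h before readout; 0% = vehicle DMSO and 100% = killing by high DMSO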

SMILES	inhibition
C[C@H]1COc2c(C3(N)CC3)c(F)cc3c(=O)c(C(=O)O)cn1c23	-41.6%
CCN1CCN(c2cc3c(cc2F)c(=O)c(C(=O)O)cn3C2CC2)CC1	-26.8%
O=C(O)P(=O)(O)O	-148%
CC1CCc2cc(F)cc3c(=O)c(C(=O)O)cn1c23 (centres undefined)	-17.1% and 17.1%
CN(C)/N=N/c1nc[nH]c1C(N)=O	34.4% and -173%
Nc1nc2c(ncn2CCC(CO)CO)c(=O)[nH]1	-13.5% and -79.6%

test: HD-MB03 medulloblastoma cell growth inhibition, synergistic combos for chromothripsis tumors, BGB or cisplatin IC20 combos (AID 1671455); details: HD-MB03 medulloblastoma cells, at 0.5 µM, stronger effect = higher value;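 further: 0% = vehicle DMSO and 100% = high DMSO as cytotoxic control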

SMILES	inhibition
C[C@H]1COc2c(C3(N)CC3)c(F)cc3c(=O)c(C(=O)O)cn1c23	-8.87% (inactive)
CCN1CCN(c2cc3c(cc2F)c(=O)c(C(=O)O)cn3C2CC2)CC1	-4.62% (inactive)
O=C(O)P(=O)(O)O	-14.1% (inactive)
CC1CCc2cc(F)cc3c(=O)c(C(=O)O)cn1c23 (centres undefined)	-4.42% (inactive) and 1.31% (inactive)
CN(C)/N=N/c1nc[nH]c1C(N)=O	0.8% (inactive) and -6.95% (inactive)
Nc1nc2c(ncn2CCC(CO)CO)c(=O)[nH]1	-6.81% (inactive) and 1.52% (inactive)

same assay, conditions: HD-MB03 medulloblastoma cells, measured here: combo with BGB at IC20, at 0.5 µM, stronger effect = higher value

SMILES	inhibition
C[C@H]1COc2c(C3(N)CC3)c(F)cc3c(=O)c(C(=O)O)cn1c23	-6%
CCN1CCN(c2cc3c(cc2F)c(=O)c(C(=O)O)cn3C2CC2)CC1	-3.92%
O=C(O)P(=O)(O)O	-16%
CC1CCc2cc(F)cc3c(=O)c(C(=O)O)cn1c23 (centres undefined)	-11.9% and -3.2%
CN(C)/N=N/c1nc[nH]c1C(N)=O	4.98% and -8.86%
Nc1nc2c(ncn2CCC(CO)CO)c(=O)[nH]1	-13.9% and 7.53%

same assay, conditions: HD-MB03 medulloblastoma cells, measured here: combo with cisplatin at IC20, at 0.5 µM, stronger effect = higher value

SMILES	inhibition
C[C@H]1COc2c(C3(N)CC3)c(F)cc3c(=O)c(C(=O)O)cn1c23	-11.8%
CCN1CCN(c2cc3c(cc2F)c(=O)c(C(=O)O)cn3C2CC2)CC1	-4.26%
O=C(O)P(=O)(O)O	-17.1%
CC1CCc2cc(F)cc3c(=O)c(C(=O)O)cn1c23 (centres undefined)	7.79% and 0.674%
CN(C)/N=N/c1nc[nH]c1C(N)=O	-6.17% and -0.723%
Nc1nc2c(ncn2CCC(CO)CO)c(=O)[nH]1	-2.89% and -3%
